Experiment [1] can be described thus: Nuclear factor erythroid 2-related factor 2/antioxidant responsive element (Nrf2/ARE) small molecule agonists: qHTS cell viability counter screen in human keratinocytes (AID 1919968; active = well fitted curve in the direction sought with a large enough effect in the repeat runs; an effect the other way counts as inactive or inconclusive; also: nearly all actives have a fitted effect of over 55% in size; also: potency is read from the fitted curve at half-maximal effect). A digest of the protocol: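 KeratinoSens HaCaT cells, 1,500/well, preincubated 5 h, then exposed to compounds in DMSO for 23 h at 37 C/5% CO2. Viability read as CellTiter-Fluor fluorescence after 1 h, in the same wells as the ARE-luciferase read.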
Background: Quantitative high-throughput screening tests each substance at several concentrations.

Experiment [2] in a line: Nuclear factor erythroid 2-related factor 2/antioxidant responsive element (Nrf2/ARE) small molecule agonists: luciferase reporter gene qHTS assay in human keratinocytes (AID 1919969). Also: nearly all actives have a fitted effect of over 35% in size. Also: potency is read from the fitted curve at half-maximal effect.
The target of experiment [3] is Gonadotropin-releasing hormone receptor (Homo sapiens) (UniProt P30968). Briefly: Human gonadotropin-releasing hormone receptor (GnRHR) small molecule agonists, calcium flux assay in GnRHR-HEK293 cells (AID 1920063). Also: nearly all actives have a fitted effect of over 35% in size. In short, it runs like this: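 HEK293 cells stably expressing human GnRHR were dye-loaded for 1 h at 37 C. Compound was added in agonist mode and fluorescence (Ex/Em 480/540) recorded kinetically for 3 min. Fifteen concentrations, triplicates.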
Sequence of Gonadotropin-releasing hormone receptor (Homo sapiens) (P30968 whole entry, looked up): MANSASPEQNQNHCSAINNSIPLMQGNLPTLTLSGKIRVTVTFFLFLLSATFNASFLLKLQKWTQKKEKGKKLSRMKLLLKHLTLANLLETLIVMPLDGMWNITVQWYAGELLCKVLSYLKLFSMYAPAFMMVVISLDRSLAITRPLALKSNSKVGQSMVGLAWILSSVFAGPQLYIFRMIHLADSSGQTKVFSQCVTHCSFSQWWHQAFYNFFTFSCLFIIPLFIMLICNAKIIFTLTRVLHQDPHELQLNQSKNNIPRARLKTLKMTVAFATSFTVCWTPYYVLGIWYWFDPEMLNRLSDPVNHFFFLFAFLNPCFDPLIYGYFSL

Experiment [4] concerns the target KiSS-1 receptor (Homo sapiens) (UniProt Q969F8). Kind of experiment: Human kisspeptin (KISS1R) small molecule agonists, calcium flux assay in KISS1R-HEK293 cells (AID 1920064; active = well fitted curve in the direction sought with a large enough effect in the repeat runs; an effect the other way counts as inactive or inconclusive). A digest of the protocol: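 HEK293 cells stably expressing human KISS1R were loaded with calcium dye for 1 h at 37 C, then given compound; fluorescence (Ex/Em 480/540) was read kinetically for 3 min. Fifteen concentrations, triplicate.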
For orientation: A change in cytosolic calcium serves as a functional read-out for many receptors and channels.

A short description of experiment [5]: G protein-coupled receptor (GPCR) small molecule agonists, calcium flux assay: HEK293 wild type cell line counter screen (AID 1920065). A digest of the protocol:
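Wild-type HEK293 cells plated 18 h, loaded with calcium dye 1 h at 37 C, then compounds added in agonist mode (ATP as positive control). Kinetic fluorescence Ex/Em 480/540 recorded 3 min at 1 sec intervals; 15 concentrations, triplicate.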

A short description of experiment [6]: p53 small molecule agonists, cell-based qHTS assay with human liver microsomes (AID 1963577). A digest of the protocol:
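Fluorescence of the beta-lactamase reporter in p53RE-bla cells, detected with LiveBLAzer substrate (2 h, room temperature, dark), served as the read-out after 16 h compound exposure at 37 C with human liver microsomes and NADPH, each 0.5 mg/mL final.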

Experiment [7] can be described thus: p53 small molecule agonists, cell-based qHTS assay with rat liver microsomes (AID 1963578). In short, it runs like this:
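Cells carrying a p53 response element–beta-lactamase reporter were plated and rested 5 h, then dosed with compound in DMSO plus rat liver microsomes and NADPH, each at 0.5 mg/mL final. After 16 h at 37 C, LiveBLAzer substrate was added for 2 h.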

Experiment [8] can be described thus: p53 small molecule agonists, cell-based qHTS assay with human liver microsomes: qHTS cell viability counter screen (AID 1963579). Also: nearly all actives have a fitted effect of over 45% in size. Also: potency is read from the fitted curve at half-maximal effect. In short, it runs like this:
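Cytotoxicity counter screen: p53RE-bla, 4,000 cells/well; 5 h settle, 37 C/5% CO2; cpd + HLM 0.5 mg/mL + NADPH 0.5 mg/mL (final); 16 h, 37 C; CellTiter-Glo, 30 min RT, luminescence.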

A short description of experiment [9]: p53 small molecule agonists, cell-based qHTS assay: qHTS cell viability counter screen (AID 1963581). Also: nearly all actives have a fitted effect of over 45% in size. Also: potency is read from the fitted curve at half-maximal effect. In short, it runs like this: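 p53RE-bla HCT-116 cells, compounds added 5 h after plating and incubated 16 h at 37 C. Cytotoxicity measured in the same wells as intracellular ATP by CellTiter-Glo luminescence after 30 min at room temperature.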
In experiment [10] the target is 5-hydroxytryptamine receptor 2A (Homo sapiens) (UniProt P28223). Briefly: 5-hydroxytryptamine receptor 2A (HTR2A) small molecule antagonists, cell-based qHTS assay (AID 1963586). Also: nearly all actives have a fitted effect of over 45% in size. A digest of the protocol:
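Antagonist-mode intracellular calcium assay: DOI (4 nM) added after 5 min compound pre-incubation at room temperature to dye-loaded HTR2A-CHO cells. Fluorescence followed for 3 min, sampled every second.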

Experiment [11] has the same target. Briefly: 5-hydroxytryptamine receptor 2A (HTR2A) small molecule agonists, cell-based qHTS assay (AID 1963587). Also: nearly all actives have a fitted effect of over 30% in size. A digest of the protocol:
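Kinetic calcium-flux fluorescence (2 min, 1 sec intervals) after compound addition in agonist mode. HTR2A-CHO cells were cultured 18 h, then dye-loaded 1 h at 37 C.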

The target of experiment [12] is Muscarinic acetylcholine receptor M1 (Homo sapiens) (UniProt P11229). Briefly: Cholinergic receptor muscarinic 1 (CHRM1) small molecule agonists, cell-based qHTS assay (AID 1963589). Also: nearly all actives have a fitted effect of over 35% in size. In short, it runs like this:
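CHO cells stably expressing human CHRM1 were loaded with calcium dye for 1 h at 37 C, then compound was added in agonist mode. Intracellular calcium fluorescence was followed kinetically at 1 s intervals. Fifteen concentrations were tested in three independent runs.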

The target of experiment [13] is Beta-2 adrenergic receptor (Homo sapiens) (UniProt P07550). Kind of experiment: Adrenergic beta2 receptor (ADRB2) small molecule antagonists, cell-based qHTS assay (AID 1963592). Also: series mostly up to about 92 µM; nearly all actives have a fitted effect of over 50% in size. In short, it runs like this: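 Cells (CHO, stable ADRB2 overexpression) incubated 18-20hr at 37C; compounds added from DMSO; agonist mix (1nM isoproterenol, 100uM IBMX, 25uM Ro-20-1724) added; 0.5hr RT; d2-cAMP and anti-cAMP-cryptate added; 1hr RT; 665/615 nm read.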
Sequence of Beta-2 adrenergic receptor (Homo sapiens) (P07550 whole entry, looked up): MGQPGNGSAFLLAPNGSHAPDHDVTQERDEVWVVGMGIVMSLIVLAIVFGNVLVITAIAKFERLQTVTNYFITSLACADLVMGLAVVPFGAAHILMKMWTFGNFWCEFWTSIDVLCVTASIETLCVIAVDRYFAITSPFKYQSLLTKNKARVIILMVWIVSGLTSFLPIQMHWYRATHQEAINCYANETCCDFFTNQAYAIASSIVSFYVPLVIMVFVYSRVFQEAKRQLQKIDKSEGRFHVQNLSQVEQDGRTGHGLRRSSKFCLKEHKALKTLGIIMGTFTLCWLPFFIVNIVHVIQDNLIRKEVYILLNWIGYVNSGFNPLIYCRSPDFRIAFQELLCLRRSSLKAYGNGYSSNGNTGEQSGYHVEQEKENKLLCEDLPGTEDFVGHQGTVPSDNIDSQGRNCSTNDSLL

Experiment [14] deals with D(2) dopamine receptor (Homo sapiens) (UniProt P14416). Kind of experiment: Dopamine D2 receptor (DRD2) small molecule agonists, cell-based qHTS assay (AID 1963594). Also: nearly all actives have a fitted effect of over 35% in size. In short, it runs like this:
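cAMP accumulation in DRD2-HEK293 cells measured by HTRF after 1 h detection; compounds added 10 min before NKH477 (200nM […]) forskolin-analogue stimulation, 30 min at room temperature, with Ro20-1724 present at 0.1 mM final.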

For experiment [15] the target is unchanged. Kind of experiment: Dopamine D2 receptor (DRD2) small molecule antagonists, cell-based qHTS assay (AID 1963595; active = well fitted inhibition curve with a large enough effect in the signal ratio in the repeat runs, with a control signal flat; the % refers to the signal ratio). In short, it runs like this: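 Antagonist mode in DRD2-HEK293 cells: after compound addition with 0.1 mM Ro20-1724, cells received quinpirole (12 nM) and NKH477 (200 nM) for 30 min at room temperature; HTRF cAMP read after 1 h detection.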

Experiment [16] in a line: p53 small molecule agonists, cell-based qHTS assay with rat liver microsomes: qHTS cell viability counter screen (AID 1963580). Also: nearly all actives have a fitted effect of over 45% in size. In short, it runs like this:
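Intracellular ATP, by CellTiter-Glo luminescence, defines viability. HCT-116 p53RE-bla cells, 4,000 per well, were compound-treated in the presence of rat liver microsomes and NADPH for 16 h at 37 C.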

A short description of experiment [17]: p53 small molecule agonists, cell-based qHTS assay (AID 1963582; active = well fitted activation curve with a large enough effect in the signal ratio in the repeat runs, not every such curve was filed as active; the % refers to the signal ratio). In short, it runs like this: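 p53RE-bla reporter cells, compounds added in DMSO after 5 h plating, incubated 16 h at 37 C. Beta-lactamase read via 2 h room-temperature LiveBLAzer B/G FRET substrate, fluorescence intensity.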
Experiment [18] deals with Muscarinic acetylcholine receptor M1 (Homo sapiens) (UniProt P11229). Kind of experiment: Cholinergic receptor muscarinic 1 (CHRM1) small molecule antagonists, cell-based qHTS assay (AID 1963588). Also: nearly all actives have a fitted effect of over 40% in size. Also: potency is read from the fitted curve at half-maximal effect. In short, it runs like this: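 CHRM1-CHO calcium-flux assay, antagonist mode. Cells were seeded 18 h, dye-loaded 1 h at 37 C and given compound for 5 min at RT, then acetylcholine was added at 50nM. FDSS fluorescence was read 3 min; 15 concentrations, three runs.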
Sequence of Muscarinic acetylcholine receptor M1 (Homo sapiens) (P11229 whole entry, looked up): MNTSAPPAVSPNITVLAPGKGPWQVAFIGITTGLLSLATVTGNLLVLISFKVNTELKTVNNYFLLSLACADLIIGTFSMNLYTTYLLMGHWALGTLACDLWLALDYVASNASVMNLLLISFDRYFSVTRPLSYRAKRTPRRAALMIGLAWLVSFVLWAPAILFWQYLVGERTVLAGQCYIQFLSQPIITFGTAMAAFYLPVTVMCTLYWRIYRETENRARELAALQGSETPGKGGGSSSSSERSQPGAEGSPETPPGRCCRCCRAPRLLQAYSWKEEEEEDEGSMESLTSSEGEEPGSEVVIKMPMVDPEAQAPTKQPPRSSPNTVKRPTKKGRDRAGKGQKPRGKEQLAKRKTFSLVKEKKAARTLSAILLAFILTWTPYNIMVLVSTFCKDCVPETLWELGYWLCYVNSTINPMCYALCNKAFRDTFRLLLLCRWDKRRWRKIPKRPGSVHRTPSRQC

Experiment [19] in a line: cAMP Responsive Elements (CRE) small molecule agonists, cell-based qHTS assay (AID 1963590). In short, it runs like this: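 CRE-bla HEK 293T cells, 2,000/well in DMEM with 10% dialyzed FBS and 25 mM HEPES, pre-incubated 18 h at 37 C, then exposed to compound 3 h at 37 C. Beta-lactamase reporter read with LiveBLAzer B/G FRET substrate after 2 h at room temperature.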
Experiment [20] can be described thus: cAMP Responsive Elements (CRE) small molecule antagonists, cell-based qHTS assay (AID 1963591; active = well fitted inhibition curve with a large enough effect in the signal ratio in the repeat runs, not every such curve was filed as active; the % refers to the signal ratio; also: potency is read from the fitted curve at half-maximal effect). A digest of the protocol: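 CRE-bla HEK293T cells plated 18 h, then given compound plus NKH477 at 0.25 uM final for 3 h at 37C. Beta-lactamase reporter read with LiveBLAzer B/G FRET substrate after 2 h at room temperature.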

Where “and” joins values, the source holds several entries; their conditions need not be identical. Equal entries are not always repeated. Inconclusive results are not listed. A structure can be active in one record and inactive in another. Calls of active or inactive are those of the source. Unless noted, calls follow the shape of the full dose curve.

Sequence of KiSS-1 receptor (Homo sapiens) (Q969F8 whole entry, looked up): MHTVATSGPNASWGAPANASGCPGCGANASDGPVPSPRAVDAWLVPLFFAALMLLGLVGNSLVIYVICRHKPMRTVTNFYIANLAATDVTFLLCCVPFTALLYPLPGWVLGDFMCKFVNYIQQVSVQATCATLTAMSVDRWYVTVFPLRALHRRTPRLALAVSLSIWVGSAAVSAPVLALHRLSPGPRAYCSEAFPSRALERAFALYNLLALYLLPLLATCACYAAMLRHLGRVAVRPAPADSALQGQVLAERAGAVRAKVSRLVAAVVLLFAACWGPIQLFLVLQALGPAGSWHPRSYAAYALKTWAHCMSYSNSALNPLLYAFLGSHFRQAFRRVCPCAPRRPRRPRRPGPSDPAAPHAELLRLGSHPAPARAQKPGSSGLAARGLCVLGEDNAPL
Sequence of D(2) dopamine receptor (Homo sapiens) (P14416 whole entry, looked up): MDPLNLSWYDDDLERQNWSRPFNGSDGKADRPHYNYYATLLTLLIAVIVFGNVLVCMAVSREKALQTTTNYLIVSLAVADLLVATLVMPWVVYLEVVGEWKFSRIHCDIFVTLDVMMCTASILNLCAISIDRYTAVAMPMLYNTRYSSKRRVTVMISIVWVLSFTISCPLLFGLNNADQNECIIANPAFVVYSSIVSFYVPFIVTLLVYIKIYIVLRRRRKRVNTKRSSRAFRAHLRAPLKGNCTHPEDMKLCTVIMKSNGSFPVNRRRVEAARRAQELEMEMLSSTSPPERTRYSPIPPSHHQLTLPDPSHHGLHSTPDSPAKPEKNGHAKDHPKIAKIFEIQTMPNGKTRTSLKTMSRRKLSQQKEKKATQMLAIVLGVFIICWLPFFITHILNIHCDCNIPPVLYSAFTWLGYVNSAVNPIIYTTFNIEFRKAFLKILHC
Sequence of 5-hydroxytryptamine receptor 2A (Homo sapiens) (P28223 whole entry, looked up): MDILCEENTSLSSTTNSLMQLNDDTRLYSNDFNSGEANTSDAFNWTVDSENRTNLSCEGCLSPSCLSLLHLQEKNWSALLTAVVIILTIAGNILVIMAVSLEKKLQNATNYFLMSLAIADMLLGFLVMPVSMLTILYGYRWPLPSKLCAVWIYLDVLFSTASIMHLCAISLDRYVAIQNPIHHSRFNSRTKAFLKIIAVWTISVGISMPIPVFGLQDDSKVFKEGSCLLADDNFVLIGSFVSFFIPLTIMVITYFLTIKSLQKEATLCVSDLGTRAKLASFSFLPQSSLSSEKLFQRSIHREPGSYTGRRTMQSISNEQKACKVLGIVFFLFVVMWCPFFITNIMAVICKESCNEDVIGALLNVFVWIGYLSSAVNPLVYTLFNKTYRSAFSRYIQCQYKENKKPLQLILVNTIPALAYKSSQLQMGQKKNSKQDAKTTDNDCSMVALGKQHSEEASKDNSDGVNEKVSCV

On to `O=c1oc2ccccc2c(O)c1C(CC(O)c1ccc(-c2ccc(Br)cc2)cc1)c1ccccc1` (stereo not given), for which the Potency result in experiment [1], in experiment [2], in experiment [3], in experiment [4], in experiment [5] and in experiment [6] was “inactive” each time. Further, the Potency result in experiment [7], in experiment [8], in experiment [10], in [11], in experiment [12] and in experiment [13] was “inactive” in each case. Also, the Potency result in experiment [14] and in experiment [15] was “inactive” in each case. Moreover, the Potency in experiment [9] was 19.3 µM (active).

As for `C=CCc1cc(OC)c2c(c1)OCO2`, the Potency entry in [1], in [2], in experiment [3], in [4], in [5] and in experiment [6] was “inactive” in each case. The Potency result in experiment [7], in experiment [16], in experiment [9], in experiment [17], in [10] and in experiment [11] was “inactive” each time. For the same molecule, the Potency entry in [18], in [12], in [19], in experiment [20], in experiment [13] and in [14] was “inactive” each time. Besides, in [15], the Potency result is “inactive”.

As to `Clc1ccc(COC(Cn2ccnc2)c2ccc(Cl)cc2Cl)cc1` (stereo not given), the Potency in experiment [1] is 45.3 µM (active) and 27.2 µM (active) and 13.3 µM (active); in [2], 22.7 µM (active) and 13.3 µM (active); in experiment [8], 38 µM (active) and inactive; in experiment [20], 50.8 µM (active). Further, the Potency result in [3], in experiment [4], in experiment [5], in experiment [6], in experiment [7] and in experiment [19] was “inactive” throughout. The Potency entry in experiment [13] and in [14] was “inactive” each time.

With `Clc1ccc(C(c2ccc(Cl)cc2)C(Cl)Cl)cc1`, the Potency in experiment [1] was 27.8 µM (active); in experiment [2], 15.6 µM (active) and inactive; in experiment [9], 41.4 µM (active); in experiment [18], 0.135 µM (active). For the same molecule, the Potency entry in [3], in [4], in experiment [5], in [6], in [7] and in experiment [16] was “inactive” throughout. Besides, the Potency result in [17], in experiment [10], in experiment [11], in experiment [12], in experiment [20] and in [13] was “inactive” in each case. The Potency result in experiment [14] and in experiment [15] was “inactive” throughout.

As to `CCC(C)(C#N)N=NC(C)(C#N)CC` (stereo not given), the Potency result in [1], in [2], in experiment [3], in [4], in experiment [5] and in experiment [6] was “inactive” each time. Moreover, the Potency entry in experiment [7], in experiment [16], in [9], in [17], in experiment [10] and in experiment [11] was “inactive” each time. Further, the Potency entry in experiment [18], in [12], in experiment [19], in experiment [20], in experiment [13] and in [14] was “inactive” in each case. Further, the Potency entry in experiment [15] was “inactive”.

`CC1(C)C(C=C(Cl)Cl)C1C(=O)OC(C#N)c1cccc(Oc2ccccc2)c1` (stereo not given): the Potency entry in experiment [1], in [2], in experiment [3], in experiment [4], in experiment [5] and in [6] was “inactive” throughout. The Potency result in experiment [7], in [16], in experiment [9], in [17], in experiment [10] and in [11] was “inactive” in each case. The Potency entry in experiment [18], in experiment [12], in [19], in experiment [20], in [13] and in experiment [14] was “inactive” in each case. The Potency entry in experiment [15] is “inactive”.

Turning to `CCN(CC)CCO`, the Potency entry in [1], in experiment [2], in experiment [3], in experiment [4], in [5] and in experiment [6] was “inactive” each time. Moreover, the Potency entry in experiment [7], in experiment [16], in experiment [9], in experiment [17], in experiment [10] and in [11] was “inactive” each time. The Potency result in experiment [18], in [12], in [19], in [20], in experiment [13] and in experiment [14] was “inactive” throughout. Besides, in experiment [15], the Potency entry is “inactive”.

For the molecule `CC1OC(C)OC(C)O1` (stereo not given), the Potency result in experiment [1], in experiment [2], in experiment [3], in experiment [4], in experiment [5] and in [6] was “inactive” throughout. The Potency entry in [7], in experiment [16], in experiment [9], in experiment [17], in experiment [10] and in experiment [11] was “inactive” in each case. Further, the Potency result in [18], in experiment [12], in experiment [19], in experiment [20], in experiment [13] and in experiment [14] was “inactive” in each case. Moreover, the Potency result in [15] was “inactive”.

Values taken from PubChem BioAssay (Tox21).
